Measurements taken from PubChem BioAssay (EPA / NIEHS).
Calls of active or inactive are those of the source. Rule for the calls: active = hit-call score of the fitted dose curve at least 0.9, where 1 is the maximum; inactive = score below 0.9.

Legend:
Settings in all cases: mRNA level, 48 h; actives raise or lower the signal
[1] = read-out: DNA damage-inducible transcript 3 (DDIT3), DDIT3 (gene 1649); assay: LTEA_HepaRG_DDIT3: Life Technologies and Expression Analysis (LTEA) Assay for DNA damage-inducible transcript 3 (DDIT3) using HepaRG (AID 2283488)
Summary of the method: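 HepaRG plated 48 h, switched to serum-free induction medium, dosed 48 h (100 uM top, half-log, 8 pts, 0.5% DMSO, n=2); RNA isolated; DDIT3 by qRT-PCR; bidirectional curve fit vs DMSO.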

[2] = read-out: Pro-epidermal growth factor (Homo sapiens) (UniProt P01133); assay: LTEA_HepaRG_EGF: Life Technologies and Expression Analysis (LTEA) Assay for Epidermal growth factor (EGF) using HepaRG (AID 2283489)
Summary of the method: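 Differentiated human HepaRG cells, plated 48 h then switched to serum-free induction medium, were exposed for 48 h to test chemicals (8-point half-log series, top 100 uM, 0.5% DMSO). EGF mRNA was quantified by qRT-PCR, normalized to ACTB, GAPDH, POLR2A.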

[3] = read-out: Early growth response protein 1 (EGR1) transcription factor, EGR1 (gene 1958); assay: LTEA_HepaRG_EGR1: Life Technologies and Expression Analysis (LTEA) Assay for Early growth response protein 1 (EGR1) transcription factor using HepaRG (AID 2283490)
Summary of the method: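 Differentiated human HepaRG cells in serum-free induction medium were exposed in duplicate for 48 h to eight concentrations (top 100 uM, half-log steps) in 0.5% DMSO. EGR1 mRNA was quantified by qRT-PCR, normalized to ACTB, GAPDH and POLR2A, and fitted bidirectionally versus DMSO.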

[4] = read-out: Ezrin (EZR), EZR (gene 7430); assay: LTEA_HepaRG_EZR: Life Technologies and Expression Analysis (LTEA) Assay for Ezrin (EZR) using HepaRG (AID 2283491)
Summary of the method: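 HepaRG, 48 h chemical exposure, 8-pt half-log series from 100 uM, 0.5% DMSO vehicle, duplicates. Read-out: EZR mRNA by TaqMan qRT-PCR (Fluidigm array), housekeeping-normalized; bidirectional curve fit vs DMSO baseline.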

[5] = read-out: Fatty Acid-Binding Protein 1 (FABP1), FABP1 (gene 2168); assay: LTEA_HepaRG_FABP1: Life Technologies and Expression Analysis (LTEA) Assay for Fatty Acid-Binding Protein 1 (FABP1) using HepaRG (AID 2283494)
Summary of the method: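 Differentiated human HepaRG cells were exposed in duplicate for 48 h in serum-free induction medium to 8-point half-log concentration series topping at 100 uM in 0.5% DMSO. FABP1 mRNA measured by TaqMan qRT-PCR, normalized to ACTB/GAPDH/POLR2A; bidirectional fit versus DMSO.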

CYP2E1 (gene 1571) = assay: LTEA_HepaRG_CYP2E1: Life Technologies and Expression Analysis (LTEA) Assay for CYP2E1 using HepaRG (AID 2283485)
Summary of the method: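 Human liver line HepaRG, plated 48 h, then serum-free induction medium + chemical x 48 h; 8-pt CRC from 100 uM, half-log, 0.5% DMSO, n=2. Readout: CYP2E1 mRNA qRT-PCR vs ACTB/GAPDH/POLR2A; bidirectional fit vs DMSO.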

CYP4A11 (gene 1579) = assay: LTEA_HepaRG_CYP4A11: Life Technologies and Expression Analysis (LTEA) Assay for CYP4A11 using HepaRG (AID 2283486)
Summary of the method: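 Differentiated HepaRG cells, serum-free induction medium, exposed 48 h in duplicate to 8-point half-log series from 100 uM in 0.5% DMSO. CYP4A11 mRNA measured by qRT-PCR, normalized to ACTB, GAPDH, POLR2A; bidirectional fit versus DMSO.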

[6] = read-out: Cytochrome P450 3A4 (Homo sapiens) (UniProt P08684); assay: LTEA_HepaRG_CYP3A4: Life Technologies and Expression Analysis (LTEA) Assay for CYP3A4 using HepaRG (AID 2283487)
Summary of the method: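 CYP3A4 transcript measured by TaqMan qRT-PCR and normalized to three housekeeping genes after 48 h chemical exposure of human HepaRG cells. Top concentration 100 uM, half-log steps, 0.5% DMSO vehicle; gain or loss fitted against DMSO baseline.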

[7] = read-out: Cytochrome P450 3A7 (Homo sapiens) (UniProt P24462); assay: LTEA_HepaRG_CYP3A7: Life Technologies and Expression Analysis (LTEA) Assay for CYP3A7 using HepaRG (AID 2283492)
Summary of the method: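 HepaRG cells plated 48 h, then dosed in serum-free induction medium for 48 h at 8 concentrations (top 100 uM, half-log steps, 0.5% DMSO). CYP3A7 mRNA by qRT-PCR, normalised to ACTB/GAPDH/POLR2A; bidirectional fit versus DMSO.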

CYP3A5 (gene 1577) = assay: LTEA_HepaRG_CYP3A5: Life Technologies and Expression Analysis (LTEA) Assay for CYP3A5 using HepaRG (AID 2283493)
Summary of the method: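 HepaRG plated 48 h, switched to serum-free induction medium, chemicals added 48 h (max 100 uM, half-log, 0.5% DMSO). RNA isolated; CYP3A5 by TaqMan qRT-PCR. Gain/loss vs DMSO.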

Measured: AC50

Chain of Cytochrome P450 3A4 (Homo sapiens) (P08684 whole entry, looked up): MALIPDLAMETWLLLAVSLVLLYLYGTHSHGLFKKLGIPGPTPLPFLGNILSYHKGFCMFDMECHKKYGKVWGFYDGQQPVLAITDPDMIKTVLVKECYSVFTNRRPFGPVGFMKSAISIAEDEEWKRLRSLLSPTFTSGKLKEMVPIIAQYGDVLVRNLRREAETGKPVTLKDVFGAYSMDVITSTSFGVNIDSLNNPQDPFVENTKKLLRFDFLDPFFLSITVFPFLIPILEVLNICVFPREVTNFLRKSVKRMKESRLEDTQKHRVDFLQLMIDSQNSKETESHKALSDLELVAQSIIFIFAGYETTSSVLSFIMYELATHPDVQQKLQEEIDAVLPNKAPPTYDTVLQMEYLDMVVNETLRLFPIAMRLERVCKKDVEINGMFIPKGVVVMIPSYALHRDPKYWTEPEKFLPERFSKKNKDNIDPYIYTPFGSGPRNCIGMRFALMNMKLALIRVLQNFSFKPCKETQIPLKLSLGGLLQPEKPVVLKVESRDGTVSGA
Chain of Cytochrome P450 3A7 (Homo sapiens) (P24462 whole entry, looked up): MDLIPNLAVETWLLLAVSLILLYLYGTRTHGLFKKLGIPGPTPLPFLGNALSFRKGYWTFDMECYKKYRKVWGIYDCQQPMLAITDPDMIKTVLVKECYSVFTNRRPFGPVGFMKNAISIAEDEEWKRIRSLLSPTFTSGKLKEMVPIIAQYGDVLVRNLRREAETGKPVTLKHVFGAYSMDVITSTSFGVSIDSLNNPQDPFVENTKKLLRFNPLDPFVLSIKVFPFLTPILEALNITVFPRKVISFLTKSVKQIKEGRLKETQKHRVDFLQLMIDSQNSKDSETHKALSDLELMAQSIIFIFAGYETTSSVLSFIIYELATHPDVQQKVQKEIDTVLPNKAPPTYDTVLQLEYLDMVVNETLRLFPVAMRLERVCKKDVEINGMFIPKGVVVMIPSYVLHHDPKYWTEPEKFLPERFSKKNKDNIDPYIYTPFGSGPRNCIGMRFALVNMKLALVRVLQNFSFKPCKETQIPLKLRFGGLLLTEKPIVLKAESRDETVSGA

O=C(c1ccccc1)c1ccccc1
inactive: [1] | [2] | [3] | [4]
active: [5] 0.851 µM

CCCCc1oc2ccccc2c1C(=O)c1cc(I)c(OCCN(CC)CC)c(I)c1
inactive: [2]
active: [1] 56.8 µM | [3] 61 µM | [4] 58.2 µM | [5] 69.9 µM

N=C(N)c1ccc(OCCCCCOc2ccc(C(=N)N)cc2)cc1
inactive: [4]
active: CYP2E1 (gene 1571) 6.51 µM | CYP4A11 (gene 1579) 3.02 µM | [1] 3.45 µM | [2] 22.2 µM | [3] 27.1 µM | [5] 4.05 µM

Cc1[nH]nc2c1N=C(c1ccccc1Cl)c1cc([N+](=O)[O-])ccc1N2
active: CYP2E1 (gene 1571) 10.1 µM | CYP4A11 (gene 1579) 5.26 µM | [6] 77.6 µM | [4] 1.38 µM | [7] 2.83 µM | CYP3A5 (gene 1577) 13.4 µM | [5] 8.85 µM
inactive: [1] | [2] | [3]

CCCCC=O
inactive: all assays above

O=C1NS(=O)(=O)c2ccccc21
inactive: all assays above

CCC(C)c1ccccc1O (configuration not stated)
inactive: all assays above

CN(Cc1cnc2nc(N)nc(N)c2n1)c1ccc(C(=O)N[C@@H](CCC(=O)O)C(=O)O)cc1
active: CYP2E1 (gene 1571) 0.222 µM | [3] 0.121 µM | CYP3A5 (gene 1577) 0.0985 µM | [5] 0.322 µM
inactive: all other assays above
